Inconclusive results are not listed. Entries that show only a call come without a potency. Activity calls are given as the source filed them. Calls come from the whole dose curve; as a rule, active = well fitted curve in the direction sought with a large enough effect; inconclusive = small, poorly fitted or top-dose-only effect, or another doubt; inactive = no such curve, though single readings can be large; an effect the other way counts as inactive or inconclusive.

For the first experiment, the target named is Calcium and integrin-binding protein 1 (Homo sapiens) (UniProt Q99828). Briefly: Primary qHTS for Identification of Calcium Integrin Binding Protein 1 (CIB1) Competitor (AID 1508620).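 Note: GST tagged CIB1 binding a fluorescein labelled alphaIIb integrin peptide tracer; top concentration of the series differs between compounds.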 The settings on record: CIB1-GST / FITC-alphaIIb peptide fluorescence polarization; series mostly up to 57.7 µM. The procedure, abridged: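 Fluorescence polarization competition: CIB1-GST (1 uM final) preincubated with compound 15 min at room temperature, then FITC-labeled alphaIIb peptide (100 nM final) added for another 15 min. Polarization read at Ex 480/Em 540.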
Sequence of Calcium and integrin-binding protein 1 (Homo sapiens) (Q99828 whole entry, looked up): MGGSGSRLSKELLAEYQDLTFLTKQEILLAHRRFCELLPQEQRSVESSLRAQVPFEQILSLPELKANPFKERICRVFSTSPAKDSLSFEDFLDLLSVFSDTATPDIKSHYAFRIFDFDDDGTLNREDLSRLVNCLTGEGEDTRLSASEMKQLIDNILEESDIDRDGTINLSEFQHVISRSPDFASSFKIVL
Regarding `Cc1cc(C=c2sc3nc4ccccc4n3c2=O)c(C)n1-c1ccccc1`, the result was inactive.

As for `N#Cc1ccc(C(c2ccc(C#N)cc2)n2cncn2)cc1`, the result was inactive. As to `O=C(C1CC1)N1CC[C@@H](Cn2c(-c3ccc(-c4ccc5occc5c4)cc3)nc3cnccc32)C1`, the outcome was inactive.

Turning to `Cc1c(CCOc2ccc(C(=O)O)cc2)c2cc(Cl)ccc2n1C(c1ccccc1)c1ccccc1`, the outcome was inactive. Take `COc1ccc(-c2oc3cc(OC)ccc3c2C(=O)c2ccc(C#N)cc2)cc1`: the outcome was inactive. Same read-out and setting: for `CC1(C)Cc2c(-c3ccccc3)c(-c3ccc(Cl)cc3)c(CC(=O)O)n2C1` the value was “inactive”; for `CN(C)c1ccc(C2Nc3ccc4ccccc4c3C3=C2C(=O)CC(C)(C)C3)cc1Br` (stereo not given), “inactive”. For the molecule `O=C(c1cc(Cc2n[nH]c(=O)c3ccccc23)ccc1F)N1CCN(C(=O)C2CC2)CC1`, the outcome was inactive. Still for that read-out and setting: then `O=C(Nc1ccc(F)c(C(F)(F)F)c1)Nc1nnc(-c2ccncc2)s1`, with “inactive”. Same read-out and setting: then `Cc1cccc(-c2nn(C(=S)Nc3ccccc3)cc2-c2ccnc3ccccc23)n1`, with “inactive”.

Regarding `COc1ccc(CCN2CCN(CCCc3ccccc3)CC2)cc1OC`, the result was inactive.

Take `Cn1c(=O)c(F)c(Nc2ccc(I)cc2F)c2c(=O)n(C[C@@H](O)CO)cnc21`: the result was inactive.

Take `NC(=O)c1ccc(-c2nc(-c3ccc4c(c3)OCO4)c(-c3ccccn3)[nH]2)cc1`: the result was inactive. As for `CS(=O)(=O)c1ccc(C(=O)Nc2ccc(Cl)c(-c3ccccn3)c2)c(Cl)c1`, the outcome was inactive. The same measure, in the same setting: for `Cc1cc2c(F)c(Oc3ncnn4cc(OC[C@@H](C)O)c(C)c34)ccc2[nH]1` the value was “inactive”; for `COc1cc(F)c(F)c(Nc2ccc(I)cc2F)c1NS(=O)(=O)C1(C[C@H](O)CO)CC1`, “inactive”; for `O=C(Nc1cccnc1)N1CCC(Cc2cccc(Oc3ccc(C(F)(F)F)cn3)c2)CC1`, “inactive”.

Test system in another experiment: not listed separately
The experiment in a line: Primary qHTS for small molecule stabilizers of the endoplasmic reticulum resident proteome: Secreted ER Calcium Modulated Protein (SERCaMP) assay (AID 1508630). The following applies: SH-SY5Y GLuc-SERCaMP (Gaussia luciferase released on ER calcium loss) secretion, thapsigargin, luminescence; series mostly up to 38.4 µM. An outline of the steps:
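GLuc-SERCaMP-expressing SH-SY5Y cells, pretreated 16 h with compound, are challenged with thapsigargin to empty ER calcium stores; after 4 h, coelenterazine is added directly to the medium and luminescence is imaged.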
(In general: qHTS replaces the single test concentration by a dilution series.)
As to `CCOc1cc(C=C2C(=O)N(c3ccccc3)N=C2C)cc(Cl)c1OCC(=O)OC`, the Potency result is “inactive”. On the same count and under the same terms, for `CCn1c(-c2nonc2N)nc2cnc(Oc3cccc(NC(=O)c4ccc(OCCN5CCOCC5)cc4)c3)cc21` the value was “inactive”. As for `Cc1cc([C@@H](C)Nc2ccccc2C(=O)O)c2nc(N3CCOCC3)cc(=O)n2c1`, the Potency entry was “inactive”.

As for `S=C(NCc1ccc2c(c1)OCO2)N1CCN(c2ncnc3c2oc2ccccc23)CC1`, the Potency entry was “inactive”. Still for that read-out and setting: for `O=C(O)[C@@H](c1ccc(OCc2ccc3ccccc3n2)cc1)C1CCCC1` the value was “inactive”. The same measure, in the same setting: for `CO[C@@H]1[C@H](N(C)C(=O)c2ccccc2)C[C@H]2O[C@]1(C)n1c3ccccc3c3c4c(c5c6ccccc6n2c5c31)C(=O)NC4` the value was “inactive”. Same read-out and setting: then `CCOc1cc(N2CCC(O)CC2)ccc1Nc1ncc2c(n1)N(C)c1ccccc1C(=O)N2C`, with “inactive”; and `CCOC(=O)C1=C[C@@]2(CC)CCCN3CCc4c(n1c1ccccc41)[C@H]32`, with “inactive”. Regarding `COCC(=O)NCC=Cc1ccc2ncnc(Nc3ccc(Oc4ccc(C)nc4)c(C)c3)c2c1`, the Potency entry is “inactive”. On the same count and under the same terms, for `CNC(=O)c1ccccc1Sc1ccc2c(/C=C/c3ccccn3)n[nH]c2c1` the value was “inactive”. As for `OC[C@H](Cc1ccccc1)Nc1nc(Oc2ccc3c(c2)CCC3)nc2c1ncn2Cc1ccc(-c2ccccc2)cc1`, the Potency result is “inactive”. Still for that read-out and setting: then `C[C@]1(c2nc3c(C(N)=O)cccc3[nH]2)CCCN1`, with “inactive”; and `COc1ccc([C@@H]2CC(=O)c3c(O)cc(O[C@@H]4O[C@H](CO[C@@H]5O[C@@H](C)[C@H](O)[C@@H](O)[C@@H]5O)[C@@H](O)[C@H](O)[C@@H]4O)cc3O2)cc1O`, with “inactive”. Turning to `COc1c(Cl)cc2c([nH]c3cnccc32)c1NC(=O)c1cccnc1C`, the Potency result was “inactive”.

`CCC(C)(C)C(=O)O[C@H]1C[C@@H](C)C=C2C=C[C@H](C)[C@H](CC[C@@H]3C[C@@H](O)CC(=O)O3)[C@H]21`: the Potency entry was “inactive”.

For the molecule `Cc1cc(C=c2sc3nc4ccccc4n3c2=O)c(C)n1-c1ccccc1`, the Potency result is “inactive”. Same read-out and setting: for `N#Cc1ccc(C(c2ccc(C#N)cc2)n2cncn2)cc1` the value was “inactive”; for `COc1ccccc1-c1cccc(-c2c(O)c3cc(C#N)c(Cl)cc3[nH]c2=O)c1`, “inactive”; for `O=C(C1CC1)N1CC[C@@H](Cn2c(-c3ccc(-c4ccc5occc5c4)cc3)nc3cnccc32)C1`, “inactive”. Still for that read-out and setting: for `Cc1c(CCOc2ccc(C(=O)O)cc2)c2cc(Cl)ccc2n1C(c1ccccc1)c1ccccc1` the value was “inactive”; for `COc1ccc(-c2oc3cc(OC)ccc3c2C(=O)c2ccc(C#N)cc2)cc1`, “inactive”. The same measure, in the same setting: then `CCCCCCCc1ccc(CCc2cccc(O)c2C(=O)O)cc1`, with “inactive”; and `CC1(C)Cc2c(-c3ccccc3)c(-c3ccc(Cl)cc3)c(CC(=O)O)n2C1`, with “inactive”.

These data come from PubChem BioAssay (NCATS).
